Test results as given in PubChem BioAssay AID1159580 (chemical genetic matrix, 2015).
The whole screen tested about 5,500 compounds, of which about 2,000 (36%) were called active. Not shown: some 18% with an inconclusive outcome. No stated cut-off is given here; in the data, active means normalized growth mostly below about 0.91 (no sharp cut-off); inconclusive means no clear call, values can overlap the other calls; inactive means mostly above about 0.92. The list shows a part of the results.

Experiment: chemical genetic growth profiling, strain panel (AID 1159580);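 further: tested at 20 µM; growth read once vehicle control cultures reached saturation at 30 °C; 1 = growth at the plate median or of vehicle wells; lower values mean less growth of the strain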
Conditions: S. cerevisiae deletion strains, growth OD

Measured: normalized growth

OCC(O)Cc1ccc2c(c1)OCO2 (stereo not drawn)
inactive: locus YAL013W, strain DEP1, active compounds read low 1.02 | locus YAL021C, strain ccr4, active compounds read low 1.02 | locus YAL026C, strain drs2, active compounds read low 0.985 | locus YAL030W, strain snc1, active compounds read low 1 | locus YBL061C, strain skt5, active compounds read low 0.997 | locus YBR009C, strain hhf1, active compounds read low 1.01 | locus YBR021W, strain FUR4, active compounds read low 1.02 | locus YBR023C, strain chs3, active compounds read low 1.01 | locus YBR171W, strain sec66, active compounds read low 1.01 | locus YBR229C, strain ROT2, active compounds read low 1.01 | locus YBR231C, strain swc5, active compounds read low 0.992 | locus YBR279W, strain paf1, active compounds read low 1 | locus YCL011C, strain gbp2, active compounds read low 1 | locus YCL016C, strain dcc1, active compounds read low 1 | locus YCL029C, strain bik1, active compounds read low 0.997 | locus YCL069W, strain vba3, active compounds read low 0.981 | locus YCR088W, strain abp1, active compounds read low 0.993 | locus YDL005C, strain med2, active compounds read low 0.999 | locus YDL035C, strain GPR1, active compounds read low 1.02 | locus YDL040C, strain nat1, active compounds read low 0.998 | locus YDL074C, strain BRE1, active compounds read low 1.05 | locus YDL101C, strain DUN1, active compounds read low 1.02 | locus YDL134C, strain PPH21, active compounds read low 1.01 | locus YDL185W, strain tfp1, active compounds read low 0.999 | locus YDL192W, strain arf1, active compounds read low 0.999 | locus YDR001C, strain nth1, active compounds read low 0.997 | locus YDR069C, strain doa4, active compounds read low 0.979 | locus YDR101C, strain arx1, active compounds read low 0.989 | locus YDR137W, strain rgp1, active compounds read low 0.993 | locus YDR150W, strain NUM1, active compounds read low 1.02 | locus YDR159W, strain sac3, active compounds read low 0.971 | locus YDR162C, strain NBP2, active compounds read low 1.03 | locus YDR195W, strain ref2 0.966 | locus YDR297W, strain sur2, active compounds read low 1.01 | locus YDR318W, strain mcm21, active compounds read low 0.991 | locus YDR334W, strain swr1, active compounds read low 1 | locus YDR335W, strain msn5, active compounds read low 0.996 | locus YDR388W, active compounds read low 1 | locus YDR392W, strain spt3, active compounds read low 1.02 | locus YDR502C, strain sam2, active compounds read low 1 | locus YEL003W, strain gim4, active compounds read low 1.01 | locus YEL037C, strain rad23, active compounds read low 1.01 | locus YEL061C, strain CIN8 (second series), active compounds read low 1 | locus YEL061C, strain CIN8, active compounds read low 1.01 | locus YER015W, strain faa2, active compounds read low 1 | locus YER016W, strain bim1, active compounds read low 1 | locus YER110C, active compounds read low 0.996 | locus YER111C, strain swi4, active compounds read low 0.997 | locus YER155C, strain BEM2 (second series), active compounds read low 0.993 | locus YER155C, strain BEM2, active compounds read low 1.01 | locus YER167W, strain BCK2, active compounds read low 1.01 | locus YFR010W, strain ubp6, active compounds read low 1.01 | locus YGL078C, strain dbp3, active compounds read low 1 | locus YGL086W, strain mad1, active compounds read low 0.993 | locus YGL167C, strain pmr1, active compounds read low 1 | locus YGL173C, strain kem1, active compounds read low 0.991 | locus YGL227W, strain vid30, active compounds read low 0.985 | locus YGL240W, strain doc1, active compounds read low 0.984 | locus YGL248W, strain PDE1, active compounds read low 1.01 | locus YGL253W, strain hxk2, active compounds read low 1 | locus YGR078C, strain PAC10, active compounds read low 1.02 | locus YGR135W, strain pre9, active compounds read low 1.01 | locus YGR229C, strain SMI1, active compounds read low 1.02 | locus YGR252W, strain gcn5, active compounds read low 1 | locus YHR013C, strain ard1, active compounds read low 1.01 | locus YHR027C, strain rpn1, active compounds read low 1 | locus YHR030C, strain SLT2, active compounds read low 1.01 | locus YHR079C, strain IRE1 (second series), active compounds read low 0.991 | locus YHR094C, strain hxt1, active compounds read low 0.999 | locus YHR129C, strain ARP1, active compounds read low 1.01 | locus YHR142W, strain chs7, active compounds read low 1.01 | locus YHR200W, strain rpn10, active compounds read low 1 | locus YIL066C, strain RNR3, active compounds read low 1.02 | locus YIL073C, strain SPO22, active compounds read low 1.04 | locus YIL125W, strain kgd1, active compounds read low 1.02 | locus YIR030C, strain dcg1, active compounds read low 1 | locus YJL092W, strain hpr5, active compounds read low 0.998 | locus YJL095W, strain BCK1 (second series), active compounds read low 1 | locus YJL095W, strain BCK1, active compounds read low 1.04 | locus YJL115W, strain asf1, active compounds read low 1 | locus YJL129C, strain trk1, active compounds read low 0.989 | locus YJL134W, strain LCB3, active compounds read low 1.01 | locus YJL154C, strain vps35, active compounds read low 1 | locus YJL164C, strain tpk1, active compounds read low 1.01 | locus YJL166W, strain qcr8, active compounds read low 1.02 | locus YJL168C, strain set2, active compounds read low 0.994 | locus YJL187C, strain SWE1 (second series), active compounds read low 1.03 | locus YJL187C, strain SWE1, active compounds read low 0.982
